Results on 29 compounds are retold here after PubChem BioAssay.

Several values for one entry are separate records, joined by “and”; a condition that tells them apart may be missing. Identical values can stand only once. Inconclusive results are not listed. For some of these results: Entries with a potency or affinity are not part of this list. Some compounds were tested as several samples or in several runs, with calls that do not always agree. Activity calls are given as the source filed them. Unless noted, how the calls were made is not given here.

For assay [1], the system named is Aerobactin synthetase IucA (Klebsiella pneumoniae hvKP1). Description: IucA enzyme inhibition, primary screen, biochemical, Spectrum library (AID 1346200).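 Further: 100% = wells without compound and 0% = wells lacking enzyme.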 Conditions: malachite green pyrophosphate, A620, at 8 µM, stronger effect = lower value.
Assay [2] deals with Mitogen-activated protein kinase 7 (Homo sapiens) (UniProt Q13164). The experiment in a line: Gal4-ERK5 driven luciferase induction – cell-based, HTS, primary screen (AID 1508626;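 active means luciferase signal above three times the same-plate solvent-only control wells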;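 further: luciferase driven by Gal4-ERK5 fusion binding five Gal4 sites before minimal TATA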). To be noted: HeLa Gal4-ERK5 transactivation, 18 h, at 5 µM, stronger effect = higher value.
Mitogen-activated protein kinase 7 (Homo sapiens), sequence (Q13164 whole entry, looked up, the tested form may be a part): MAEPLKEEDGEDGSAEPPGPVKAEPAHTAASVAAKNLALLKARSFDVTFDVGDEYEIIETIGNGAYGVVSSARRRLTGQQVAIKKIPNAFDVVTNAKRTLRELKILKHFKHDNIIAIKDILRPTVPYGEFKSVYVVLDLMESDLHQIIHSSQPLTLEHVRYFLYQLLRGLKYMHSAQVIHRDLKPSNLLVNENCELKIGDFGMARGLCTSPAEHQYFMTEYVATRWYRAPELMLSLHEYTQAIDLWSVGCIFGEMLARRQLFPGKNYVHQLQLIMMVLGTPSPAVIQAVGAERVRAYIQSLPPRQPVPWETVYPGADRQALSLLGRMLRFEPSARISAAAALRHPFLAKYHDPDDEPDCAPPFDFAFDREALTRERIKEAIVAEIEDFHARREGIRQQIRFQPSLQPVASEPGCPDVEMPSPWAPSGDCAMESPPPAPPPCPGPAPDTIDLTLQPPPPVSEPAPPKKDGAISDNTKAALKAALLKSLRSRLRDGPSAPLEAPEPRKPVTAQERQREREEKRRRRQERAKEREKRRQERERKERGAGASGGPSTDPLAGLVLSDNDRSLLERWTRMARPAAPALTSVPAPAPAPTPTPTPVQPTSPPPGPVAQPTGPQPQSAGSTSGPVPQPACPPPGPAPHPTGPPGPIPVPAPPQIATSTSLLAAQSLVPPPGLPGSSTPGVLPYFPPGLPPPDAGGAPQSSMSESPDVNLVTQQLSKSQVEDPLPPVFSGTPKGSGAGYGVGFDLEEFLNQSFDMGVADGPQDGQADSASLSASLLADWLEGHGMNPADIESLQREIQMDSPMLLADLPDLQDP
For assay [3], the system named is Aerobactin synthetase IucA (Klebsiella pneumoniae, hypervirulent). The experiment in a line: biochemical IucA inhibition screen of LOPAC library by absorbance (AID 1346212).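 Further: 100% = no compound wells and 0% = no enzyme wells.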 To be noted: IucA enzyme assay, absorbance (OD) readout; stronger effect = lower value;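 tested at 8 µM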.
A short description of assay [4]: P. berghei load reduction in hepatocytes – cell-based, HepG2, luciferase luminescence, HepG2 viability, primary screen (AID 624349; in the data active means parasite load remaining mostly below about 12%, no sharp cut-off; inactive means mostly above about 10%;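 further: 100% = mean of DMSO negative control wells on the same plate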). To be noted: P. berghei liver stage in HepG2, luciferase luminescence, concentration not given here; parasite load remaining: stronger effect = lower value; viability: measured here: HepG2 viability without parasites.
Assay [5] is described as follows: blockers of polyQ-driven CASP3 activation – cell-based (AID 1583). To be noted: polyglutamine-induced caspase-3 activation, cell assay; stronger effect = higher value;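 tested at 10 µM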.
The nature of assay [6]: yeast 75Q aggregation reduction – 75Q-TubU reporter (AID 1593). To be noted: Yeast 75Q polyglutamine aggregation reporter.
The nature of assay [7]: restoration of touch response, mutant HTT neurons – whole organism, C. elegans mechanosensory neurons, N-terminal huntingtin (AID 1599). Conditions: C. elegans polyQ-huntingtin mechanosensory neurons, stronger effect = higher value.
A short description of assay [8]: blockers of cytochrome c efflux from mitochondria – biochemical, purified mitochondria (AID 1603).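 Further: mouse liver mitochondria challenged with calcium chloride; signal normalized to the plate average as 100%.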 Conditions: stronger effect = lower value.
The nature of assay [9]: polyglutamine aggregate formation blockers (AID 1604). Conditions: polyglutamine-induced protein aggregation inhibition assay; stronger effect = higher value; tested at 2.5 µM.
Assay [10] is described as follows: glutamate transport activators, MN-1 cells, MN-1 cell line (AID 1612).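 Further: tested at 1 µM final; 0% = mean of DMSO vehicle wells on each plate; positive means more glutamate uptake than control and negative means less.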 Conditions: MN-1 motor neuron cells, stronger effect = higher value.
A short description of assay [11]: GFP-Q80 aggregate reduction, neuronal-like cells, cell-based, NGF-treated PC12, GFPQ80 (AID 1614).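 Further: lower means fewer inclusions and 0 means no inclusions at all.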 Conditions: PC12 NGF-treated GFP-polyQ80 inclusion reduction.
The nature of assay [12]: 75Q-TubH aggregate inhibition, S. cerevisiae, yeast (AID 1616). To be noted: S. cerevisiae 75Q-TubH polyglutamine aggregation suppression; stronger effect = higher value.
Assay [13] can be described thus: compounds altering viability of human ES cells (AID 493140).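 Further: cells exposed to compounds for four days before counting.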 To be noted: human embryonic stem cell survival screen; stronger effect = higher value.
Assay [14] can be described thus: viability loss with induced miR-34 in A549 – imaging, A549 dox-inducible miR-34, nuclei and caspase counts, primary screen (AID 1347080;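 active means compounds whose cell count with miR-34 switched on is under 0.7 times the count with it off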). To be noted: A549 miR-34 inducible, Hoechst nuclei count, 48 h.
Assay [15] is described as follows: chitosan synthesis blockers in C. neoformans – flow cytometry, Cibacron Brilliant Red staining (AID 1347148).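 Further: compound exposure lasted three days at 37 degrees C.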 Conditions: Cryptococcus neoformans chitosan, stronger effect = lower value; at 10 µM unless noted.
Assay [16] has as its target ATP-dependent translocase ABCB1 (Homo sapiens) (UniProt P08183). The experiment in a line: P-glycoprotein substrate transport blockade – cell-based (AID 377; in the data active means fluorescence slope change above about 50%). To be noted: MDR1-expressing cells, fluorescent substrate accumulation slope; stronger effect = higher value; concentration not given here.
Where [17] appears, read: measured here: relative caspase fold change +Dox/-Dox.
Where [18] appears, read: measured here: total cells with miR-34 induction, stronger effect = lower value.
[19] abbreviates: measured here: total cells without miR-34 induction.

ATP-dependent translocase ABCB1 (Homo sapiens), sequence (P08183 whole entry, looked up): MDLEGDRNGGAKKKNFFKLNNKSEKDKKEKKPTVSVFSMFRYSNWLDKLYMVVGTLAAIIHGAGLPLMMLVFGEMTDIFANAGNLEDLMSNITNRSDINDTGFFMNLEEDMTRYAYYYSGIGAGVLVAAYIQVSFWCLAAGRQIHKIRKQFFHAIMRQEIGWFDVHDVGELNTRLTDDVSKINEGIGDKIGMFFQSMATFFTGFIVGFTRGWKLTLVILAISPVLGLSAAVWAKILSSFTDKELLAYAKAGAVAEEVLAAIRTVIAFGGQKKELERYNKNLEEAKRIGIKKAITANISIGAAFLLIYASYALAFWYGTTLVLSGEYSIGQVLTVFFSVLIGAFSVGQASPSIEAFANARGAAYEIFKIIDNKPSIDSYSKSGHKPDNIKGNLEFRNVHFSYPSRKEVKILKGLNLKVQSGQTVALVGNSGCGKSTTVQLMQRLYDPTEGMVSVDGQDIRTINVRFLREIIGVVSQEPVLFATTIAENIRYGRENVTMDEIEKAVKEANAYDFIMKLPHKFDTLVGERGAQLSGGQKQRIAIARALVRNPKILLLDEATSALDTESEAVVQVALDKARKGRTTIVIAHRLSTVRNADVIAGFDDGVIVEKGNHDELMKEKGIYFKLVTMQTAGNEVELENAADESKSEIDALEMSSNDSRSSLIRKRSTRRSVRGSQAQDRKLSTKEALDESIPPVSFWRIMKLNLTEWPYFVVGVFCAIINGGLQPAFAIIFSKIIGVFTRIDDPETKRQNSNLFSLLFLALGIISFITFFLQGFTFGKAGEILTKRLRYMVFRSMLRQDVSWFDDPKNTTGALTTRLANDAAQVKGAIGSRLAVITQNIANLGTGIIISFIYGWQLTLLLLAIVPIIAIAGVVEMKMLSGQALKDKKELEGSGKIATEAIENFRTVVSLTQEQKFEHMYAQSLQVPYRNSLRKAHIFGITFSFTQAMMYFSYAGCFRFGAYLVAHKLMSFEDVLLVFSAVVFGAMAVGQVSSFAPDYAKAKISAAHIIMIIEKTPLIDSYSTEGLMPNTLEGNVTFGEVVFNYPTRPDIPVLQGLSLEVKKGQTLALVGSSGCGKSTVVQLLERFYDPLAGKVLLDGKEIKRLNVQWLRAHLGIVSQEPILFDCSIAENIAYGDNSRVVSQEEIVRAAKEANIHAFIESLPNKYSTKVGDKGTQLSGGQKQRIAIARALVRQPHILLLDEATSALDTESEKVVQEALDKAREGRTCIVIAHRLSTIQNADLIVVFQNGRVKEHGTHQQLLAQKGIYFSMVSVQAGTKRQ

As to `O=c1ccc2c(O)c3ccoc3cc2o1`, in assay [1], the activity remaining was 96.6% (inactive). Moreover, the luciferase signal in assay [2] was 32 AU (inactive).

Consider `Nc1c(C(=O)Nc2nnc(-c3ccccc3)s2)sc2nc3c(cc12)CCCCC3`, for which the remaining activity (usually the signal under treatment as a percentage of the control signal) in assay [3] is 109% (inactive).

For the compound `C[C@@H]1C(=O)OC2[C@H](O)C34[C@@H]5OC(=O)[C@@]3(O[C@@H]3OC(=O)[C@H](O)[C@@]34[C@H](C(C)(C)C)[C@H]5O)[C@]21O` (some centres undefined), in assay [4], the parasite load remaining is 84.4% (inactive) and the viability (commonly a read-out of living cells in per cent, often relative to untreated cells) was 70.9%. The activity remaining in [1] was 116% (inactive).

Regarding `C[C@@H]1CC[C@H]2[C@@H](C)C(=O)O[C@@H]3OC4(C)CC[C@@H]1[C@]32OO4`, the inhibition (commonly the drop in the measured response relative to a control, in per cent) in [5] came out at 18.8%. The score in assay [6] turned out to be 0.49. In [7], this compound came in with a rescue above control of 21.4. Moreover, the cytochrome c release ratio in assay [8] came out at 1.15. Moreover, in assay [9], the inhibition of aggregation turned out to be 79.2%. For the same compound, the glutamate uptake change in assay [10] worked out at 20.6%. The same compound showed an inclusion score in assay [11] of 2. The aggregation suppression score in [12] amounted to 0.15. Besides, the survival in assay [13] is 4.67 (inactive). Besides, in assay [4], the parasite load remaining was 71.2% (inactive) and the viability was found to be 72.2%. In addition, the activity remaining in assay [1] was 86.3% (inactive).

`O=C1CC2OCC=C3CN4CC[C@]56c7ccccc7N1C5[C@H]2[C@H]3CC46` (some centres undefined): the inhibition in assay [5] is -12.5%. In [6], this compound had a score of 1.28. Moreover, the rescue above control in assay [7] was -0.21. Besides, the cytochrome c release ratio in assay [8] was determined as 1. Moreover, in assay [9], the inhibition of aggregation worked out at 70.4%. Besides, the glutamate uptake change in assay [10] is -17.6%. The compound also displayed an inclusion score in [11] of 1. For the same compound, the aggregation suppression score in [12] is 0.688. Further, the parasite load remaining in [4] was 113% (inactive) and 54.7% (inactive). For the same compound, in assay [4], the viability was 71.9% and 95.5%. Moreover, the activity remaining in assay [1] was 121% (inactive). Further, the fold change in [14] (stronger effect = lower value) is 0.917 (inactive); in [14] (setting [17]) it was 1.82. Besides, the cell count stood at 11700 in assay [14] (setting [18]) and 12700 in assay [14] (setting [19]).

Take `CC(=O)C1=C(O)C2C3c4c[nH]c5cccc(c45)CC3C(C)(C)N2C1=O` (centres undefined): the inhibition in [5] is -21.2%. This compound gave a score in assay [6] of -0.21. This compound showed a rescue above control in assay [7] of 9.72. For the same compound, in assay [8], the cytochrome c release ratio was found to be 1.1. For the same compound, the inhibition of aggregation in assay [9] was -15.2%. Further, the glutamate uptake change in [10] came out at 28.8%. This compound also displayed an aggregation suppression score in assay [12] of 0.0191. For the same compound, the activity remaining in [1] was 102% (inactive). Besides, the fold fluorescence in assay [15] is 4.14 [at 148.6 µM] (inactive).

With `N#CC(C#N)=C(N)/C(C#N)=C/c1ccc(O)cc1`, the remaining activity in assay [3] is 117% (inactive).

As for `Cc1ccc(OC[C@H](O)[C@H](C)NC(C)C)c2c1CCC2`, the remaining activity in assay [3] is 101% (inactive).

For the compound `C/C=C(\C)C(=O)O[C@H]1C[C@@H](OC(C)=O)[C@@]2(C(=O)OC)CO[C@@H]3C2[C@]12CO[C@](O)(C(=O)OC)[C@H]2[C@](C)(C12O[C@@]1(C)[C@H]1C[C@@H]2OC2OC=C[C@@]21O)[C@@H]3O` (some centres undefined), the inhibition in assay [5] amounted to 0.47%. In addition, the score in [6] is 1.31. Also, the rescue above control in assay [7] turned out to be 3.11. Besides, in assay [8], the cytochrome c release ratio amounted to 1.46. The inhibition of aggregation in assay [9] is 72.4%. The glutamate uptake change in assay [10] was determined as 12.4%. The inclusion score in assay [11] was 2. Moreover, the aggregation suppression score in assay [12] stood at 1. In addition, in [4], the parasite load remaining was 62.6% (inactive) and the viability amounted to 97.8%. For the same compound, the activity remaining in assay [1] was 89% (inactive).

Regarding `C[C@]12CCC3C(CC[C@H]4CC(=O)CC[C@]34C)C1CCC2=O` (some centres undefined), in assay [4], the parasite load remaining was 63.7% (inactive) and the viability is 96.1%. In addition, the activity remaining in assay [1] is 94.5% (inactive).

In the case of `COc1ccc2c(c1)[C@]13CCCC[C@H]1[C@H](C2)N(C)CC3`, the inhibition in assay [5] is -11.5%. Further, the score in assay [6] came to 1.32. This compound yielded a rescue above control in [7] of -2.69. The cytochrome c release ratio in [8] worked out at 0.98. In assay [9], the inhibition of aggregation amounted to 78.2%. Moreover, in assay [10], the glutamate uptake change came out at 6.18%. In assay [11], this compound gave an inclusion score of 2. The aggregation suppression score in assay [12] is 1.29. In assay [4], the parasite load remaining was 84.3% (inactive) and the viability was determined as 71.2%. The activity remaining in assay [1] is 115% (inactive).

As to `C=C[C@@H]1C2=CCOC(=O)C2=CO[C@H]1O[C@@H]1O[C@H](CO)[C@@H](O)[C@H](O)[C@H]1O`, the activity remaining in [1] is 126% (inactive). In addition, the luciferase signal in assay [2] was 64 AU (inactive).

As for `C[C@]12C=CC(=O)C=C1CC[C@H]1[C@@H]3C[C@@H](O)[C@](O)(C(=O)CO)[C@@]3(C)C[C@H](O)[C@@]12F`, the remaining activity in [3] is 110% (inactive).

Regarding `O=c1c2ccccc2[nH]c(=S)n1CCN1CCC(=C(c2ccc(F)cc2)c2ccc(F)cc2)CC1`, the remaining activity in assay [3] is 119% (inactive).

Consider `COc1ccccc1N1CCN(CC(O)COc2cccc3ccccc23)CC1` (centres undefined), for which the remaining activity in assay [3] was 96.1% (inactive).

Regarding `O=C1OCCN1/N=C/c1ccc([N+](=O)[O-])o1`, in [4], the parasite load remaining is 1.08% (active) and 4.96% (inactive). The viability in assay [4] is 58.1% and 96.5%. In addition, in assay [1], the activity remaining was 104% (inactive). Moreover, the fold change in [14] (stronger effect = lower value, cell number ratio, induced over uninduced) was 0.857 (inactive); in assay [14] (setting [17]), 1.85. The cell count in [14] (setting [18]) turned out to be 9350; in [14] (setting [19]), 10900.

Regarding `C=C1C2CC[C@H]3[C@]4(C)C[C@H](OC5OC(CO)C(OS(=O)(=O)O)C(OS(=O)(=O)O)C5OC(=O)CC(C)C)C[C@@H](C(=O)O)[C@H]4CC[C@]3(C2)[C@H]1O` (some centres undefined), the fluorescence slope change in assay [16] was 23.6% (inactive). Also, the inhibition in [5] turned out to be 13.1%. The compound further showed a score in [6] of 1.67. In addition, in assay [7], the rescue above control is -8.48. Also, the cytochrome c release ratio in assay [8] came out at 1.3. Moreover, the inhibition of aggregation in assay [9] worked out at 74.7%. Besides, the glutamate uptake change in [10] was found to be 4.94%. The compound also displayed an inclusion score in assay [11] of 2. The compound also had an aggregation suppression score in assay [12] of 1.68. In assay [13], the survival was 8.25 (inactive). Further, the activity remaining in [1] was 102% (inactive). Besides, the luciferase signal in assay [2] was 160 AU (inactive).

On to `CC1(C)C2C[C@@H](O)[C@]3(C)C(CC[C@@]4(C)[C@H](c5ccoc5)OC(=O)[C@H]5O[C@]543)[C@@]2(C)[C@@H](O)C[C@H]1O` (some centres undefined), for which the activity remaining in [1] is 124% (inactive). Besides, the luciferase signal in [2] is 32 AU (inactive).

Consider `COC(=O)[C@H](NC(=O)c1cc(-c2ccccc2)nc2ccccc12)c1ccccc1`, for which, in [3], the remaining activity was 97.3% (inactive).

On to `CNC(Cc1c[nH]c2ccccc12)C(=O)O` (centres undefined), for which, in assay [4], the parasite load remaining is 105% (inactive) and the viability came out at 73.8%. Besides, the activity remaining in assay [1] is 108% (inactive). Further, the luciferase signal in assay [2] was 36 AU (inactive).

For the compound `CC(C)C[C@H](NC(=O)[C@@H](O)[C@H](N)Cc1ccccc1)C(=O)O`, the remaining activity in assay [3] was 108% (inactive).

For `O=C(O)C1(C(=O)O)CCC1.[NH2-].[NH2-].[Pt+2]`, the remaining activity in [3] is 113% (inactive).

In the case of `O=c1cc(N2CCOCC2)oc2c(-c3ccccc3)cccc12`, the remaining activity in assay [3] was 110% (inactive).

Turning to `CCN1C(=O)C=CC1=O`, in assay [3], the remaining activity was 102% (inactive).

For the compound `COc1cc(/C=C(\C#N)C(=O)c2ccc(O)c(O)c2)cc(I)c1O`, the remaining activity in assay [3] is 85.4% (inactive).

Regarding `Nc1nc(OCc2ccccc2)c2[nH]cnc2n1`, the remaining activity in [3] was 103% (inactive).

`O=Nc1c(-c2c(O)[nH]c3cc(Br)ccc23)[nH]c2ccccc12`: the remaining activity in assay [3] was 113% (inactive).

Consider `C[C@]12CCC(=O)C=C1CC[C@@H]1[C@@H]2CC[C@@]2(C)[C@H]1CC[C@]2(O)C(=O)CO`, for which, in assay [3], the remaining activity is 110% (inactive).

Regarding `CC(N)=NCCCC[C@@H](N)C(=O)O`, the remaining activity in assay [3] was 124% (inactive).
